Measurements from PubChem BioAssay AID1159580 (chemical genetic matrix, 2015).
“And” between values parts separate entries of the source, which are not always exact repeats. Identical values can stand only once. About 2,000 (36%) of roughly 5,500 compounds were called active. Roughly 18% stayed inconclusive and do not appear here. No stated cut-off is given here; in the data, active means normalized growth mostly below about 0.91 (no sharp cut-off); inconclusive means no clear call, values can overlap the other calls; inactive means mostly above about 0.92. Some of the results follow.

Experiment: chemical genetic growth profiling, strain panel (AID 1159580);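 further: tested at 20 µM; growth read once vehicle control cultures reached saturation at 30 °C; 1 = growth at the plate median or of vehicle wells; lower values mean less growth of the strain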
Conditions: S. cerevisiae deletion strains, growth OD

Measured: normalized growth

CCN(CC)C(=S)SSC(=S)N(CC)CC
active: locus YAL013W, strain DEP1, active compounds read low 0.0629 and 0.897 | locus YAL021C, strain ccr4, active compounds read low 0.0672 | locus YAL026C, strain drs2, active compounds read low 0.0682 | locus YAL030W, strain snc1, active compounds read low 0.0564 | locus YAL040C, strain CLN3, active compounds read low 0.308 | locus YBL061C, strain skt5, active compounds read low 0.062 | locus YBR009C, strain hhf1, active compounds read low 0.0652 | locus YBR021W, strain FUR4, active compounds read low 0.0934 | locus YBR023C, strain chs3, active compounds read low 0.0638 | locus YBR171W, strain sec66, active compounds read low 0.0771 | locus YBR229C, strain ROT2, active compounds read low 0.426 | locus YBR231C, strain swc5, active compounds read low 0.0656 | locus YBR279W, strain paf1, active compounds read low 0.063 | locus YCL011C, strain gbp2, active compounds read low 0.0576 | locus YCL016C, strain dcc1, active compounds read low 0.065 | locus YCL029C, strain bik1, active compounds read low 0.135 | locus YCL061C, strain MRC1 (second series), active compounds read low 0.936 | locus YCL061C, strain MRC1, active compounds read low 0.0667 | locus YCL069W, strain vba3, active compounds read low 0.0629 | locus YCR088W, strain abp1, active compounds read low 0.062 | locus YDL005C, strain med2, active compounds read low 0.0753 | locus YDL035C, strain GPR1, active compounds read low 0.0484 | locus YDL040C, strain nat1, active compounds read low 0.0568 | locus YDL074C, strain BRE1, active compounds read low 0.0817 | locus YDL101C, strain DUN1, active compounds read low 0.068 | locus YDL134C, strain PPH21, active compounds read low 0.0516 | locus YDL185W, strain tfp1, active compounds read low 0.788 | locus YDL192W, strain arf1, active compounds read low 0.0621 | locus YDR001C, strain nth1, active compounds read low 0.0666 | locus YDR069C, strain doa4, active compounds read low 0.0647 | locus YDR101C, strain arx1, active compounds read low 0.101 | locus YDR137W, strain rgp1, active compounds read low 0.0968 | locus YDR150W, strain NUM1, active compounds read low 0.0605 | locus YDR159W, strain sac3, active compounds read low 0.0932 | locus YDR162C, strain NBP2, active compounds read low 0.0518 | locus YDR195W, strain ref2 0.121 | locus YDR297W, strain sur2, active compounds read low 0.0658 | locus YDR318W, strain mcm21, active compounds read low 0.0632 | locus YDR334W, strain swr1, active compounds read low 0.066 | locus YDR335W, strain msn5, active compounds read low 0.0613 | locus YDR388W, active compounds read low 0.0574 | locus YDR392W, strain spt3, active compounds read low 0.103 | locus YDR502C, strain sam2, active compounds read low 0.0592 | locus YEL003W, strain gim4, active compounds read low 0.0548 | locus YEL037C, strain rad23, active compounds read low 0.0581 | locus YEL061C, strain CIN8 (second series), active compounds read low 0.0638 | locus YEL061C, strain CIN8, active compounds read low 0.0531 | locus YER015W, strain faa2, active compounds read low 0.0589 | locus YER016W, strain bim1, active compounds read low 0.0621 | locus YER110C, active compounds read low 0.0748 | locus YER111C, strain swi4, active compounds read low 0.0842 | locus YER155C, strain BEM2 (second series), active compounds read low 0.092 | locus YER155C, strain BEM2, active compounds read low 0.0787 | locus YER167W, strain BCK2, active compounds read low 0.0526 | locus YFR010W, strain ubp6, active compounds read low 0.0704 | locus YGL078C, strain dbp3, active compounds read low 0.0558 | locus YGL086W, strain mad1, active compounds read low 0.0539 | locus YGL167C, strain pmr1, active compounds read low 0.0736 | locus YGL173C, strain kem1, active compounds read low 0.0686 | locus YGL227W, strain vid30, active compounds read low 0.0649 | locus YGL240W, strain doc1, active compounds read low 0.0818 | locus YGL248W, strain PDE1, active compounds read low 0.0479 | locus YGL253W, strain hxk2, active compounds read low 0.0556 | locus YGR078C, strain PAC10, active compounds read low 0.0528 | locus YGR135W, strain pre9, active compounds read low 0.0614 | locus YGR229C, strain SMI1, active compounds read low 0.0585 and 0.186 | locus YGR252W, strain gcn5, active compounds read low 0.111 | locus YHR013C, strain ard1, active compounds read low 0.114 | locus YHR027C, strain rpn1, active compounds read low 0.0617 | locus YHR030C, strain SLT2, active compounds read low 0.0521 and 0.114 | locus YHR079C, strain IRE1 (second series), active compounds read low 0.0828 | locus YHR079C, strain IRE1, active compounds read low 0.111 | locus YHR094C, strain hxt1, active compounds read low 0.0606 | locus YHR129C, strain ARP1, active compounds read low 0.0581 | locus YHR142W, strain chs7, active compounds read low 0.0762 | locus YHR200W, strain rpn10, active compounds read low 0.0631 | locus YIL066C, strain RNR3, active compounds read low 0.0508 | locus YIL073C, strain SPO22, active compounds read low 0.104 | locus YIL125W, strain kgd1, active compounds read low 0.0593 | locus YIR030C, strain dcg1, active compounds read low 0.0587 | locus YJL092W, strain hpr5, active compounds read low 0.0611 | locus YJL095W, strain BCK1 (second series), active compounds read low 0.0583 | locus YJL095W, strain BCK1, active compounds read low 0.0582 and 0.114 | locus YJL115W, strain asf1, active compounds read low 0.0765 | locus YJL129C, strain trk1, active compounds read low 0.0869 | locus YJL134W, strain LCB3, active compounds read low 0.0503 | locus YJL154C, strain vps35, active compounds read low 0.0608 | locus YJL164C, strain tpk1, active compounds read low 0.0649 | locus YJL166W, strain qcr8, active compounds read low 0.0615 | locus YJL168C, strain set2, active compounds read low 0.0602 | locus YJL187C, strain SWE1 (second series), active compounds read low 0.102 | locus YJL187C, strain SWE1, active compounds read low 0.0577 | locus YJR043C, strain POL32, active compounds read low 0.0598 | locus YJR066W, strain TOR1, active compounds read low 0.00329
inactive: locus YDR363W, strain ESC2, active compounds read low 0.997
